# PubChem BioAssay
# Values without a mark were called inactive. Activity calls are given as the source filed them. Rule as the data show it: active = inhibition above about 33%; inactive = the rest.
# Assay: compounds suppressing VP16-driven luciferase signal – cell-based, luminescence, high throughput, counter-screen for LRH-1 inverse agonist project (AID 651615)
# Settings: Gal4-VP16 luciferase reporter cells, at 3.6 µM, stronger effect = higher value
row,Compound,inhibition
1,S=C(Nc1cccnc1)Nc1cccc2cnccc12,17%
2,COc1ccc(CCNC(=O)CSc2nc3[nH]c(=O)cc(O)c3s2)cc1,-3.78%
3,O=C1CCc2cc(OCCCCc3nnnn3C3CCCCC3)ccc2N1,9.24%
4,CN(C)S(=O)(=O)c1cccc(CSCc2cccc(S(=O)(=O)N(C)C)c2)c1,46.1% (active)
5,COc1cccc2c1C1COC3C4CC(C(=O)O)C(C(C2)N13)N4C (stereo unspecified),-10.2%
6,COc1ccc(CCNC(=O)CSc2nnc(CNC(=O)c3cccs3)o2)cc1OC,1.47%
7,CCOc1ccc(C(C)=O)cc1COC(=O)c1cc([N+](=O)[O-])ccc1N1CCOCC1,7.41%
8,Cc1ccc(C2CC(C(F)(F)F)n3nc(C(=O)NCc4ccco4)cc3N2)cc1 (stereo unspecified),-8.91%
9,COc1cc(OC)cc(-c2oc3cccnc3c2C#CCCO)c1,-0.7%
10,COc1ccc(/C=N/n2c(SC)nnc2-c2ccccc2)c(OC)c1OC,-31.8%
11,COc1ccc(CCNC(=O)CSc2nc3[nH]ncc3c(=O)n2-c2ccccc2Br)cc1OC,-2.5%
